# The list is not random: actives were taken first. Their share in the collection is about 4.7%.
# D1 ag – human D1 receptor agonism; activation, % at 2 µM; HEK293 T-REx D1 cells, calcium flux, agonist mode; 1% of 360,000 active; further: 0% is about no effect
#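 Tetracycline-induced HEK293 TREx D1 cells, force-coupled to calcium signalling, were dye-loaded with a no-wash calcium kit. Compound was pin-added after a 10 s baseline. Fluorescence was read kinetically at 1 cycle/s for 180 s, with calcium rises flagged as agonism.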
# TRHR enhancer – TRH receptor (human) allosteric enhancement. TRHR cells, fluo-8 calcium fluorescence, EC20 TRH enhancement. enhancement, % at 2 µM. 0.66% of 360,000 active. AID 493056; in the data active means enhancement above about 30%; further: 0% is about no effect
# Target sequence (P34981 whole entry, looked up): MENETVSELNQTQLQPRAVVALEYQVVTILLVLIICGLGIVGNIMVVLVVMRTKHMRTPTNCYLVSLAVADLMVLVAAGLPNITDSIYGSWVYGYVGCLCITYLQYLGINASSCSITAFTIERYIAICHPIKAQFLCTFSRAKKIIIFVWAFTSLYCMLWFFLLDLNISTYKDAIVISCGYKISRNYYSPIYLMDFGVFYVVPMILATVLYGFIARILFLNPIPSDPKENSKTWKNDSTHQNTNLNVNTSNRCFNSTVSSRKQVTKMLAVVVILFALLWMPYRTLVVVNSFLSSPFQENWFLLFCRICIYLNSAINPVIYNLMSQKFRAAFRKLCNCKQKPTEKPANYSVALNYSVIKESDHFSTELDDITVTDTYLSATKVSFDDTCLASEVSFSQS
#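 TRHR-expressing cells loaded with fluo-8 calcium dye were read kinetically (ex 480/em 530) during compound addition, then stimulated with an EC20 of TRH (10 nM final). Enhancement of the Gq-mediated intracellular calcium response was scored.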
# D1 potentiator – enhances dopamine response at the human D1 receptor | AID 504651 | 0.036% of 360,000 active | HEK293 TREx D1 cells, calcium flux, dopamine EC20 potentiation | potentiation, % at 10 µM; in the data active means potentiation above about 30%; further: 0% is about no effect
# TRHR agonist – activates the human TRH receptor; P34981; TRHR cells, calcium flux fluo-8, FDSS agonist mode; activation, % at 2 µM; 0.18% of 360,000 active; AID 493084; further: 0% is about no effect
#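 In this calcium-flux screen, cells bearing human TRHR are dye-loaded with fluo-8, baselined for 10 cycles, then exposed to library compounds; positive kinetic calcium responses during the agonist phase mark hits, with TRH as control.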
# D1 antag – blocks dopamine activation of the human D1 receptor | P21728 | HEK293 TREx D1 cells, calcium flux, dopamine EC80; stronger effect = lower value | activity change, negative = inhibition, % at 10 µM | 3.2% of 360,000 active | AID 504652; in the data active means activity change below about -30%; further: on the % scale 0 is the no-effect control and ±100 the full control effect
#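 Tetracycline-induced HEK293 T-REx cells with force-coupled D1 receptor were loaded with a no-wash calcium dye. Compound was added after a 10 s baseline and read kinetically for 180 s; EC80 dopamine was then added and calcium flux followed another 180 s.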
# * marks the source's active call; other numbers are inactive results; . = no result given. Unless noted, no stated cut-off is given here; in the data, active means activation above about 30%; inactive means the rest.
SMILES,D1 ag,TRHR enhancer,D1 potentiator,TRHR agonist,D1 antag
Nn1c(Nc2ccccc2)nc2ccccc21,0,-7,-5,0,-15
CCC(=O)NC(c1ccc(Br)o1)c1cc(Cl)c2cccnc2c1O (configuration not stated),89*,4,4,30*,15
O=C(O)c1cc(S(=O)(=O)Nc2ccc(N3CCCCC3)cc2)ccc1Cl,1,3,-4,0,-30
OC(CCCN1CCCCC1)(c1ccccc1)c1ccccc1,3,4,-3,0,-34*
COc1ccc(/C=C/C(=O)NC(=S)NCC2CCCO2)cc1 (configuration not stated),5,-6,-18,1,-48*
O=C(CN1CCN(c2ccccc2F)CC1)c1c[nH]c2ccccc12,10,-5,-8,0,-6
Cc1ccc(C(=O)NCc2ccco2)cc1[N+](=O)[O-],0,2,-3,0,-37*
C[C@@H](C(=O)Nc1nc2ccc(F)cc2s1)N1C(=O)C2CC=CCC2C1=O (some centres not stated),0,1,0,-1,-45*
COc1cccc(OCCn2cc(C(C)=O)c3ccccc32)c1,23,-9,-1,0,-32*
Cc1c(C(=O)c2ccc(F)cc2)c2ccccn2c1CCc1ccccn1,1,2,-13,0,-54*
COc1ccccc1NC(=O)CSCc1cc(=O)c2cccc(Cl)c2[nH]1,1,4,-1,0,-48*
COc1cccc(C2=CC(c3cc(OC)ccc3OC)n3nnnc3N2)c1 (configuration not stated),2,2,-4,-1,-42*
CCOC(=O)c1cccc(NC(=O)NC2COc3ccccc3C2)c1 (configuration not stated),5,3,0,0,-9
O=C(Cn1cc2c(n1)CCCC2)NCCCN1CCN(c2ccccc2F)CC1,0,2,-8,0,-35*
Cc1cc(S(=O)(=O)Nc2ccc(-c3ccc(N4CCCCCC4)nn3)cc2)c(C)cc1Cl,2,5,1,0,4
CN(c1ccc(C(=O)Nc2ccccc2C(=O)N2CCCC2)cc1)S(C)(=O)=O,1,16,-7,0,-31*
Cc1ccc(Cc2cnc(NC(=O)c3ccco3)s2)cc1,2,11,-2,2,.
CCc1nc2ccc(C(=O)Nc3nnc(C)s3)cc2nc1CC,3,1,-8,0,-42*
N#C/C(=C\Nc1ccccc1O)c1nc2ccccc2o1,21,2,-7,2,-36*
Cc1ccc(S(=O)(=O)c2nc(-c3cccs3)oc2N2CCC(C)CC2)cc1,3,10,1,-1,8
CCn1cc(C(=O)NCCc2ccc(C)cc2)c(=O)c2cc(S(=O)(=O)N3CCc4ccccc4C3)ccc21,-1,6,3,1,-7
CCC(C)NC(=O)C1CCN(S(=O)(=O)c2ccc3c(c2)CCCN3C(C)=O)CC1 (configuration not stated),0,0,-4,0,15
Nc1ccc(-c2nc3ncccc3o2)cc1,-1,2,-6,0,-34*
CC(C)(C)NC(=O)C(=O)N/N=C/c1cccs1,1,-3,-5,1,-1
Cc1ccc(NC(=O)[C@H](CSCc2ccccc2)N2Cc3ccccc3C2=O)cc1,4,-3,0,0,-34*
SMILES,D1 ag,TRHR enhancer,D1 potentiator,TRHR agonist,D1 antag
CCCCNC(=O)c1ccc2c(c1)N(CC)C(=O)c1ccccc1S2,-2,-2,-3,0,-16
O=C(CSc1nc2ccccc2o1)Nc1nc(-c2ccccc2)c(-c2ccccc2)s1,0,-2,-9,1,-90*
Cc1cc(C)cc(NCc2cc(=O)oc3cc(-c4ccccc4)c(O)cc23)c1,1,3,-2,1,-4
O=C(Cc1ccc(NC(=O)N2CCCCc3ccccc32)cc1)NCc1cccc(Br)c1,1,1,-6,0,-12
Cc1cc(C)c(C(=O)COC(=O)CCn2c(C)csc2=O)cc1C,11,13,2,-1,-3
CC(C)[C@H](NC(=O)N1CC(=O)Nc2ccccc21)C(=O)N[C@@H](Cc1ccccc1)C(=O)O,1,-8,0,0,12
CN1CCN(CCNC(=O)Cn2c(=O)c3cccn3c3ccc(F)cc32)CC1,3,-1,-2,1,8
CCOc1ccc(CSC(=N)N)cc1,25,15,-3,-1,21
COc1ccc(S(N)(=O)=O)cc1C(=O)OCCCOC(=O)c1cc(S(N)(=O)=O)ccc1OC,3,5,7,0,2
O=C(C1COc2ccccc2O1)N(Cc1cccnc1)c1nc2ccc(Cl)cc2s1 (configuration not stated),4,0,-2,0,.
Cc1ccc(S(=O)(=O)NNC(=O)Nc2ccc(C)c(C)c2)c(C)c1,1,6,-3,0,-35*
O=C(CSC(=S)N1CCCC1)Nc1ncc(Cl)cc1Cl,7,31*,-7,0,-4
O=S(=O)(NCC1CCCO1)c1ccccc1 (configuration not stated),1,0,-2,0,1
O=C(Nc1ccc2nc(SCC(=O)N3CCOCC3)sc2c1)c1ccc(Cl)cc1,4,-2,-2,0,-38*
COc1ccc(OC)c(-c2cc(C(=O)Nc3cccc(Cl)c3C)no2)c1,9,-14,1,1,-40*
CC1=C(C(=O)OC(C)C)C(c2ccncc2)n2ncnc2N1 (configuration not stated),2,9,-2,0,-12
Cc1nn(-c2ccc(N3CCCC3)nn2)c(C)c1CCC(=O)N1CCN(c2ccccc2F)CC1,-1,9,-3,0,0
CC(C)S(=O)(=O)c1oc(-c2ccc(F)cc2)nc1S(=O)(=O)c1ccccc1,7,0,1,1,25
COC(=O)CCC(=O)NC1CC(C)(C)Cc2c1cnn2-c1ccc(F)cc1 (configuration not stated),0,38*,-4,0,10
CC(C)(C)c1ccc(C(=O)NCC(c2cccs2)S(=O)(=O)c2cccs2)cc1 (configuration not stated),2,45*,4,0,13

# From PubChem BioAssay
